Some targets named below: KCNK6; KCNK12; KCNJ4; KCNJ11; KCNRG; KDELR1.
Common to all, as to experiment: pooled miR-30 sensor sort-seq; sequence = guide strand
What all share (settings): shRNA

For 36 sequences, sensor-assay potency score (higher = more potent) results are on record in the OligoGym collection.
Further: reference of the scale not given here.

On to TAGTCGGTGTGGGAGCTGGCAG, for which the sensor-assay potency score (higher = more potent) with KCNK6 was -1.57.
Regarding AGTAAATGCAGCACACGCCGAG, in the test with KCNK12, the sensor-assay potency score (higher = more potent) is -1.04.
With TTGACGCACACGCTGCGCGGGT, the sensor-assay potency score (higher = more potent) with KCNK12 was -0.763.
Still for that read-out and setting: under TTGAAGAACAGGATGGTCCCAG stands 0.312.
For AAGGCATCCAAGAAGCTCCAGG, the sensor-assay potency score (higher = more potent) with KCNK6 was -0.209.
Consider TCTCGTAGCAGAAGGCACTGGG, for which the sensor-assay potency score (higher = more potent) with KCNJ4 stood at 0.705.
Take TCATCCGCATTGAAACTGGCAG: the sensor-assay potency score (higher = more potent) with KCNK6 is -0.75.
The sequence AAAACGTGAGTAGTCCACCTTG showed a sensor-assay potency score (higher = more potent) in the test with KCNJ4 of -0.537.
TTGCGTACCACCTGCATGTGGA gave a sensor-assay potency score (higher = more potent) in the test with KCNJ11 of -0.169.
TTGTTCATGATGCCCAGCGCGC registered a sensor-assay potency score (higher = more potent) in the test with KCNK12 of -1.54.
Sequence TTGAGGTGCGAACGGCGGCAGC came in with a sensor-assay potency score (higher = more potent) in the test with KCNK12 of -1.57.
In the test with KCNJ4, TTGGCCGTTCTTCTTGACGAAG returned a sensor-assay potency score (higher = more potent) of -1.51.
For ATGCTTGCTGAAGATGAGGGTC, in the test with KCNJ11, the sensor-assay potency score (higher = more potent) was -1.14.
In turn, TCGGAGCCTGGCTTCGTGCGGC returned a sensor-assay potency score (higher = more potent) with KCNK6 of -0.634.
In the test with KCNK12, TTGATGAGGATGGAGATGACGT showed a sensor-assay potency score (higher = more potent) of -0.352.
TCATCGGCCAGGTAGGAGGTGC: the sensor-assay potency score (higher = more potent) in the test with KCNJ11 was -0.639.
The same measure, in the same setting: under TTGACGGTGTTGCCAAACTTGG stands -1.46.
In the case of TCGAGCGCCGAGAAGACTGTGG, the sensor-assay potency score (higher = more potent) in the test with KCNK12 was -0.801.
Take TAGCGCTGCGACTTGTTGCTCA: the sensor-assay potency score (higher = more potent) with KCNJ4 was 0.0555.
TACATGGCCGAGGCGCAGCAGG came in with a sensor-assay potency score (higher = more potent) with KCNK12 of -1.41.
For ATGAAGGAGTCGATGACGCAGC, in the test with KCNJ4, the sensor-assay potency score (higher = more potent) was -1.02.
ATCAATGACATGGTAGATGATC displayed a sensor-assay potency score (higher = more potent) with KCNJ11 of -1.55.
In turn, TTACTCTCCTGCAGCTCCCGGG gave a sensor-assay potency score (higher = more potent) with KCNJ4 of -0.832.
On to TCCTCATCCGCATTGAAACTGG, for which the sensor-assay potency score (higher = more potent) with KCNK6 is -1.46.
Regarding TTCTGCAGCAGCGCCAGCGACA, the sensor-assay potency score (higher = more potent) with KCNK12 was -1.81.
In the test with KCNJ4, TAGGTCTTGTGAAAACGTGAGT yielded a sensor-assay potency score (higher = more potent) of -0.691.
Same read-out and setting: as for TAGGAGATGTTGTCCAGCGGGA, the figure is -0.546.
In turn, AAGAGGTTGAAGAACAGGATGG came in with a sensor-assay potency score (higher = more potent) with KCNK12 of -0.732.
For TTATTGACAACGGAGAAGGCAG, in the test with KCNJ11, the sensor-assay potency score (higher = more potent) is -0.854.
The sequence TTGTGTACCCATAGCCCACGGT yielded a sensor-assay potency score (higher = more potent) with KCNK6 of -0.627.
On the same count and under the same terms, under TAAAGCAGAAGTAGAAGGCATC stands -0.372; under TTGCTGGTGCGACTCCGGCTGG, -1.34.
As for TACTGTTCTAGTGCTGACCAAA, the sensor-assay potency score (higher = more potent) with KCNRG is -1.23.
Still for that read-out and setting: as for TTTTGGTGTTTCATTCGTGATG, the figure is -1.02.
AGGAACTCCACTCTGAACGTGT: the sensor-assay potency score (higher = more potent) with KDELR1 is -0.99.
Turning to TTTTGTCTTCAGAAGATACTGT, in the test with KCNRG, the sensor-assay potency score (higher = more potent) was 0.229.
